From PubChem BioAssay AID1159580 (chemical genetic matrix, 2015)
Several values for one entry are separate records, joined by “and”; a condition that tells them apart may be missing. Equal entries are not always repeated. Out of some 5,500 compounds screened, about 2,000 (36%) were called active. Roughly 18% stayed inconclusive and do not appear here. Rule as the data show it: active = normalized growth mostly below about 0.91 (no sharp cut-off); inconclusive = no clear call, values can overlap the other calls; inactive = mostly above about 0.92. The list shows a part of the results.

Assay: chemical genetic growth profiling, strain panel (AID 1159580);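 also: tested at 20 µM; growth read once vehicle control cultures reached saturation at 30 °C; 1 = growth at the plate median or of vehicle wells; lower values mean less growth of the strain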
Conditions: S. cerevisiae deletion strains, growth OD

Measured: normalized growth

COc1cc(O)ccc1C(C)=O
inactive: locus YAL013W, strain DEP1, active compounds read low 0.99 | locus YAL021C, strain ccr4, active compounds read low 1.02 | locus YAL026C, strain drs2, active compounds read low 1.02 | locus YAL030W, strain snc1, active compounds read low 1.01 | locus YBL061C, strain skt5, active compounds read low 1.02 | locus YBR009C, strain hhf1, active compounds read low 1.02 | locus YBR021W, strain FUR4, active compounds read low 1.05 | locus YBR023C, strain chs3, active compounds read low 1.04 | locus YBR171W, strain sec66, active compounds read low 1.01 | locus YBR229C, strain ROT2, active compounds read low 0.958 | locus YBR231C, strain swc5, active compounds read low 1 | locus YBR279W, strain paf1, active compounds read low 1 | locus YCL011C, strain gbp2, active compounds read low 1.03 | locus YCL016C, strain dcc1, active compounds read low 1.03 | locus YCL029C, strain bik1, active compounds read low 0.973 | locus YCL061C, strain MRC1, active compounds read low 1.02 | locus YCL069W, strain vba3, active compounds read low 1.01 | locus YCR088W, strain abp1, active compounds read low 1.02 | locus YDL005C, strain med2, active compounds read low 1.01 | locus YDL035C, strain GPR1, active compounds read low 0.979 | locus YDL040C, strain nat1, active compounds read low 1.01 | locus YDL074C, strain BRE1, active compounds read low 1.03 | locus YDL101C, strain DUN1, active compounds read low 0.974 | locus YDL134C, strain PPH21, active compounds read low 0.977 | locus YDL185W, strain tfp1, active compounds read low 0.97 | locus YDL192W, strain arf1, active compounds read low 0.992 | locus YDR001C, strain nth1, active compounds read low 1.02 | locus YDR069C, strain doa4, active compounds read low 1.02 | locus YDR101C, strain arx1, active compounds read low 1.03 | locus YDR137W, strain rgp1, active compounds read low 1.05 | locus YDR150W, strain NUM1, active compounds read low 0.981 | locus YDR159W, strain sac3, active compounds read low 1.03 | locus YDR162C, strain NBP2, active compounds read low 0.939 | locus YDR195W, strain ref2 1 | locus YDR297W, strain sur2, active compounds read low 1.02 | locus YDR318W, strain mcm21, active compounds read low 0.965 | locus YDR334W, strain swr1, active compounds read low 1.02 | locus YDR335W, strain msn5, active compounds read low 1.01 | locus YDR388W, active compounds read low 0.949 | locus YDR392W, strain spt3, active compounds read low 0.95 | locus YDR502C, strain sam2, active compounds read low 1.02 | locus YEL003W, strain gim4, active compounds read low 1.01 | locus YEL037C, strain rad23, active compounds read low 1.02 | locus YEL061C, strain CIN8 (second series), active compounds read low 1.02 | locus YEL061C, strain CIN8, active compounds read low 0.982 | locus YER015W, strain faa2, active compounds read low 1.03 | locus YER016W, strain bim1, active compounds read low 1.02 | locus YER110C, active compounds read low 0.979 | locus YER111C, strain swi4, active compounds read low 1.02 | locus YER155C, strain BEM2 (second series), active compounds read low 1.02 | locus YER155C, strain BEM2, active compounds read low 0.989 | locus YER167W, strain BCK2, active compounds read low 0.979 | locus YFR010W, strain ubp6, active compounds read low 1.02 | locus YGL078C, strain dbp3, active compounds read low 0.989 | locus YGL086W, strain mad1, active compounds read low 1.02 | locus YGL167C, strain pmr1, active compounds read low 1.02 | locus YGL173C, strain kem1, active compounds read low 1.03 | locus YGL227W, strain vid30, active compounds read low 1.02 | locus YGL240W, strain doc1, active compounds read low 1.01 | locus YGL248W, strain PDE1, active compounds read low 0.952 | locus YGL253W, strain hxk2, active compounds read low 1.02 | locus YGR078C, strain PAC10, active compounds read low 0.952 | locus YGR135W, strain pre9, active compounds read low 0.962 | locus YGR229C, strain SMI1, active compounds read low 1 | locus YGR252W, strain gcn5, active compounds read low 0.961 | locus YHR013C, strain ard1, active compounds read low 1.03 | locus YHR027C, strain rpn1, active compounds read low 1.02 | locus YHR030C, strain SLT2, active compounds read low 0.998 and 1.02 | locus YHR079C, strain IRE1 (second series), active compounds read low 0.99 | locus YHR079C, strain IRE1, active compounds read low 1.01 | locus YHR094C, strain hxt1, active compounds read low 0.973 | locus YHR129C, strain ARP1, active compounds read low 0.987 | locus YHR142W, strain chs7, active compounds read low 1.04 | locus YHR200W, strain rpn10, active compounds read low 0.982 | locus YIL066C, strain RNR3, active compounds read low 0.985 | locus YIL073C, strain SPO22, active compounds read low 0.955 | locus YIL125W, strain kgd1, active compounds read low 0.981 | locus YIR030C, strain dcg1, active compounds read low 0.987 | locus YJL092W, strain hpr5, active compounds read low 1.02 | locus YJL095W, strain BCK1 (second series), active compounds read low 1.02 | locus YJL095W, strain BCK1, active compounds read low 0.942 and 1.02 | locus YJL115W, strain asf1, active compounds read low 1.02 | locus YJL129C, strain trk1, active compounds read low 1.04 | locus YJL134W, strain LCB3, active compounds read low 0.989 | locus YJL154C, strain vps35, active compounds read low 1.02 | locus YJL164C, strain tpk1, active compounds read low 1.03 | locus YJL166W, strain qcr8, active compounds read low 1.01 | locus YJL168C, strain set2, active compounds read low 1.01 | locus YJL187C, strain SWE1 (second series), active compounds read low 0.974 | locus YJL187C, strain SWE1, active compounds read low 1.01
